Data published in PubChem BioAssay (NCI).
This is part of a sample that, as a whole, favours compounds with a hit. Of some 83,000 tested, about 20% had one in any assay.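 Assay: single dose, 48 h. Readout: percent growth (0 = no net growth; negative = cell death). Active: <10.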 Values without a mark were called inactive. The source made the active and inactive calls.

Key:
Test in all cases: NCI-60 one-dose screen, 48 h (100 = growth as untreated, 0 = no growth, -100 = all killed)
Settings in all cases: 10 µM unless noted
DU-145 prostate = system: DU-145 prostate
K-562 leukemia = system: K-562 leukemia
MALME-3M melanoma = system: MALME-3M melanoma
MDA-MB-231 breast = system: MDA-MB-231 breast
RXF 393 renal = system: RXF 393 renal
SF-268 CNS = system: SF-268 CNS
SF-295 CNS = system: SF-295 CNS
SF-539 CNS = system: SF-539 CNS
UACC-257 melanoma = system: UACC-257 melanoma
M14 melanoma = system: M14 melanoma

| SMILES | growth (DU-145 prostate) | growth (K-562 leukemia) | growth (MALME-3M melanoma) | growth (MDA-MB-231 breast) | growth (RXF 393 renal) | growth (SF-268 CNS) | growth (SF-295 CNS) | growth (SF-539 CNS) | growth (UACC-257 melanoma) | growth (M14 melanoma) |
| --- | --- | --- | --- | --- | --- | --- | --- | --- | --- | --- |
| [Cl-].[Rh+3].c1ccc(-c2ccnc3c2ccc2c(-c4ccccc4)ccnc23)cc1.c1ccc(-c2ccnc3c2ccc2c(-c4ccccc4)ccnc23)cc1.c1ccc(-c2ccnc3c2ccc2c(-c4ccccc4)ccnc23)cc1 | 126% | 34.7% | 94.3% | 93.6% | 22.1% | 95% | 69.5% | -5.79% (active) | 63.6% | 45.7% |
| O=C1/C(=C\c2ccc([N+](=O)[O-])cc2)CS(=O)(=O)C/C1=C/c1ccc([N+](=O)[O-])cc1 | -78.2% (active) | -27.8% (active) | -62.7% (active) | -86.9% (active) | -100% (active) | -49% (active) | -16% (active) | -64% (active) | -89.8% (active) | -92.2% (active) |
| CN(C)c1ccc(/C=C/c2sc3ccc4ccccc4c3[n+]2C)cc1 | -40% (active) | 0.148% (active) | -48.8% (active) | -61.5% (active) | -95.1% (active) | -65.1% (active) | -35.4% (active) | -54.6% (active) | -48.7% (active) | -76.5% (active) |
| CC(=O)c1c(O)c(C)c(O)c2c1OC1=CC(=O)C(C(C)=O)C(=O)C12C (stereo not given) | 107% | 68.9% | 79.4% | 96.3% | 105% | 88.9% | 16.7% | 98% | 97.8% | 67.6% |
| O=[N+]([O-])CC(O)c1ccccc1 (stereo not given) | 109% | 99.4% | 122% | 87.6% | 112% | 100% | 113% | 103% | 88.7% | 97.6% |
| C(=N\Nc1ccc2ccccc2n1)/c1ccccn1 | 22.7% | 15.4% | -23.6% (active) | 30.5% | 16.7% | 16.7% | 14.7% | -14.2% (active) | -3.38% (active) | -8.17% (active) |
| O=C1C=CC(=O)N1c1cccc2c1CCCC2 | 103% | 57.1% | 85.5% | 106% | 94.1% | 101% | 90.6% | 105% | 103% | 110% |
| CCN(CC)CC(O)CNc1ccc(NCC2CO2)c2c1C(=O)c1ccccc1C2=O (stereo not given) | -19.1% (active) | -25.6% (active) | -44.4% (active) | -2.98% (active) | 4.29% (active) | -7.61% (active) | 20.4% | -39.4% (active) | -2.17% (active) | -63.1% (active) |
| CN=C(N)N/N=C(\c1ccccc1)c1ccc(Br)cc1 | -9.2% (active) | -6.02% (active) | 25.9% | -9.39% (active) | -0.626% (active) | 11.9% | -46% (active) | -19.2% (active) | 47.2% | -13.1% (active) |
| O=C(c1ccccc1)c1cc2ccccc2oc1=O | 114% | 111% | 90.4% | 79.5% | 90% | 101% | 113% | 116% | 96.9% | 104% |
| CN(C)c1ccc(/C=C/c2cc[n+](C)c(/C=C/c3ccc(N(C)C)cc3)c2)cc1 | 23% | 4.82% (active) | 1.82% (active) | 8.47% (active) | 28.3% | 24.2% | -3.21% (active) | 27.1% | -18.8% (active) | 14.4% |
| CC(C)(C)c1ccc(CCO)cc1 | 114% | 91.3% | 82.5% | 102% | 117% | 104% | 88.7% | 88.6% | 97.2% | 104% |
| O=C1/C(=C/c2ccccc2)CCC/C1=C\c1ccccc1 | 90% | 62% | 89.5% | 98.9% | 98% | 86.9% | 91.8% | 111% | 84.5% | 64% |
| O=C(CBr)c1ccc(OC(=O)c2ccccc2)cc1 | 114% | 89% | 125% | 107% | 119% | 102% | 112% | 102% | 87.9% | 87.4% |
| Cc1cc(C(=O)c2ccc(Cl)cc2)ccc1O | 98.2% | 112% | 112% | 94.3% | 75.7% | 92.5% | 90.3% | 93% | 115% | 89.2% |
| COC(=O)c1nc(=S)[nH]c(C(=O)OC)c1C(=O)c1ccc(Cl)c(Cl)c1 | 120% | 113% | 102% | 102% | 112% | 111% | 99.8% | 102% | 111% | 107% |
| COc1cc(-c2ccc(-[n+]3nc(-c4ccc([N+](=O)[O-])cc4)nn3-c3ccc([N+](=O)[O-])cc3)c(OC)c2)ccc1-[n+]1nc(-c2ccc([N+](=O)[O-])cc2)nn1-c1ccc([N+](=O)[O-])cc1 | -32.7% (active) | 3.89% (active) | -44.6% (active) | 51.4% | -39.9% (active) | -33.9% (active) | -30.7% (active) | -66.4% (active) | -42.5% (active) | 58.3% |
| CCCc1cc(=O)oc2c3c(c4c(c12)OC(C)(C)CC4)OC(C)[C@H](C)[C@@H]3O (stereo not given in full) | 104% | 71.2% | 139% | 79.9% | 77.5% | 94.4% | 44.5% | 108% | 104% | 102% |
| COc1c(C)c2c(c(O)c1C/C=C(\C)CCC(=O)O)C(=O)OC2 | 50.8% | 20.2% | 38.8% | 57% | 50.7% | 34.8% | 16.8% | 40.7% | 13.2% | 20.4% |
| Oc1ccc(Nc2ccc3ccccc3c2)cc1 | 51.2% | 26.5% | 92.9% | 36% | 78.3% | 50.4% | 67.7% | 36.6% | 73.7% | 53.3% |
| Oc1ccc(Br)cc1Sc1cc(Br)ccc1O | 76.4% | 49.2% | 40.9% | 56.7% | 76.8% | 55.3% | 98.9% | 45.3% | 52.1% | 39.9% |
| CN(C)CCN(C)CC(C)(C)C(=O)/C=C/c1ccc(Cl)c(Cl)c1 | -99.2% [100 µM] (active) | -21.1% [100 µM] (active) | -95.5% [100 µM] (active) | -98% [100 µM] (active) | -95.1% [100 µM] (active) | -54.8% [100 µM] (active) | -97.9% [100 µM] (active) | -99.3% [100 µM] (active) | -90.4% [100 µM] (active) | -92% [100 µM] (active) |
| NC1=C(Br)C(=O)c2ncccc2C1=O | -57.8% (active) | -44.2% (active) | -85.9% (active) | 19.2% | 13.5% | -43.9% (active) | -84.3% (active) | -91.5% (active) | -58.4% (active) | -88.7% (active) |
| CCCOS(=O)(=O)c1ccccc1 | 118% | 128% | 111% | 107% | 112% | 106% | 113% | 102% | 111% | 115% |
| COC(=O)C(=[N+]=[N-])C(=O)c1ccc([N+](=O)[O-])o1 | 104% | 81.6% | 25.4% | 97.6% | 81.3% | 92.4% | 108% | 104% | 61.5% | 89.6% |
| Cc1cc(Br)c2nsnc2c1[N+](=O)[O-] | 18.9% | 22.7% | 82.4% | 30% | 48.2% | 32.3% | 33.8% | 9.73% (active) | 66.9% | 3.57% (active) |
| c1ccc(C2NCCNC2c2ccccc2)cc1 (stereo not given) | 104% | 105% | 111% | 98.4% | 120% | 101% | 104% | 98.7% | 99.6% | 102% |
| Cc1ccc2cccc(OC(=O)Nc3cccc(C(F)(F)F)c3)c2n1 | 71.1% | 33.5% | 82% | 86.6% | 95.6% | 95% | 6.24% (active) | 96.4% | 87.3% | 85.5% |
| CCOC(=O)c1c(C)[nH]c2ccc(O)cc12 | 106% | 101% | 103% | 96.7% | 109% | 97.7% | 111% | 98.1% | 92.9% | 101% |
